About 79,000 compounds went through this panel and 15% of them were active in at least one assay; those are over-represented in the sample as a whole. Calls of active or inactive are those of the source. No stated cut-off is given here; in the data, active means growth inhibition above about 70%; inactive means the rest.
Columns and labels:
[1] = NCI Yeast Anticancer Drug Screen. Data for the wt1 strain (AID 149);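 further: 0% = growth of vehicle-treated wt1 cultures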; settings: S. cerevisiae wt1 strain (SPY 50644) growth inhibition, stronger effect = higher value
Summary of the method: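 Measured: growth of wt1 yeast under compound versus vehicle treatment, reported as inhibition.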

[2] = NCI Yeast Anticancer Drug Screen. Data for the rad50EPP+ strain (AID 151);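 further: 0% = growth of vehicle-treated control cultures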; settings: S. cerevisiae rad50 mutant strain, stronger effect = higher value
Summary of the method: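 In this screen, rad50EPP+ yeast were exposed to compounds. Growth inhibition was scored against vehicle-treated controls.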

[3] = NCI Yeast Anticancer Drug Screen. Data for the mgt1 strain (AID 153); settings: S. cerevisiae mgt1 mutant growth inhibition, stronger effect = higher value
Summary of the method: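 mgt1 strain exposed; growth vs vehicle control recorded as inhibition.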

[4] = NCI Yeast Anticancer Drug Screen. Data for the rad50 strain (AID 155);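 further: 0% = growth of vehicle-only cultures of the same strain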; settings: S. cerevisiae rad50 strain growth inhibition, stronger effect = higher value
Summary of the method: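 Growth of the mutant yeast was measured after compound exposure and referenced to vehicle-treated cultures.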

[5] = NCI Yeast Anticancer Drug Screen. Data for the mec2-1 strain (AID 157); settings: S. cerevisiae mec2-1 strain, stronger effect = higher value
Summary of the method: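 Vehicle-treated cultures served as reference for growth inhibition of compound-exposed mec2-1 yeast.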

[6] = NCI Yeast Anticancer Drug Screen. Data for the rad14 strain (AID 159);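 further: 0% = growth of vehicle-treated control cultures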; settings: S. cerevisiae rad14 strain growth inhibition, stronger effect = higher value
Summary of the method: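 Here, inhibition of yeast growth was measured after compound exposure, using a strain with a genetic defect in DNA damage repair and vehicle-treated cultures as the reference.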

[7] = NCI Yeast Anticancer Drug Screen. Data for the sgs1 mgt1 strain (AID 161);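 further: 0% = growth of cultures given vehicle only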; settings: S. cerevisiae sgs1 mgt1 strain, stronger effect = higher value
Summary of the method: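 Genetically altered yeast, compound exposure, growth inhibition relative to vehicle.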

[8] = NCI Yeast Anticancer Drug Screen. Data for the CLN2oe strain (AID 163);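 further: 0% = growth of vehicle-only control cultures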; settings: S. cerevisiae CLN2oe strain, stronger effect = higher value
Summary of the method: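 Inhibition relative to vehicle-treated yeast is reported. Cells: strain with genetic alteration in cell-cycle control, grown with compound.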

[9] = NCI Yeast Anticancer Drug Screen. Data for the cln2 rad14 strain (AID 165);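 further: 0% = growth equal to vehicle treated cultures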; settings: S. cerevisiae cln2 rad14 strain, stronger effect = higher value
Summary of the method: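 Each compound was tested on cln2 rad14 yeast. Inhibition of growth was calculated against vehicle-exposed controls.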

[10] = NCI Yeast Anticancer Drug Screen. Data for the bub3 strain (AID 167); settings: S. cerevisiae bub3 mutant strain, stronger effect = higher value
Summary of the method: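 Whole-cell yeast assay. The mutant strain was incubated with compounds, and growth inhibition was determined by comparison with vehicle-treated cells.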

[11] = NCI Yeast Anticancer Drug Screen. Data for the wt2 strain (AID 169);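 further: 0% = growth of vehicle-treated yeast cultures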; settings: S. cerevisiae wt2 strain growth inhibition, stronger effect = higher value
Summary of the method: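 Inhibition of yeast growth was determined after compound treatment, normalised to controls receiving only vehicle.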

[12] = NCI Yeast Anticancer Drug Screen. Data for the sgs1 strain (AID 173);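 further: 0% = growth of vehicle-only control cultures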; settings: S. cerevisiae sgs1 mutant, stronger effect = higher value
Summary of the method: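 Screen format: yeast with repair or checkpoint alterations, compound exposure, growth read relative to vehicle.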

[13] = NCI Yeast Anticancer Drug Screen. Data for the mlh1 rad18 strain (AID 175); settings: S. cerevisiae mlh1 rad18 strain growth inhibition, stronger effect = higher value
Summary of the method: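 Vehicle-treated cultures served as the reference for growth inhibition in a yeast strain carrying DNA damage repair alterations exposed to each compound.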

[14] = NCI Yeast Anticancer Drug Screen. Data for the rad18 strain (AID 177); settings: S. cerevisiae rad18 mutant growth inhibition, stronger effect = higher value
Summary of the method: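 Test articles were incubated with altered yeast defective in DNA damage repair. Results are given as inhibition of growth versus vehicle.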

[15] = at 5.0 µM (retest, dose inferred, filed as 0.5)
[16] = at 50.0 µM (retest, dose inferred, filed as 5.0)

Measured: growth inhibition

O=[N+]([O-])C(=C(NCc1ccccc1)NCc1ccccc1)C(Cl)=C(Cl)Cl
inactive: [1]; at 1.2 µM 1% | [1]; at 3.7 µM 2% | [1]; at 11.0 µM 7% | [1]; at 33.0 µM 10% | [1]; at 100.0 µM 41% | [2]; at 1.2 µM 3% | [2]; at 3.7 µM 18% | [2]; at 11.0 µM 56% | [3]; at 1.2 µM -2% | [3]; at 3.7 µM 3% | [3]; at 11.0 µM 5% | [3]; at 33.0 µM 29% | [3]; at 100.0 µM 62% | [4]; at 1.2 µM 1% | [4]; at 3.7 µM 1% | [4]; [15] -8% | [4]; at 11.0 µM 6% | [4]; at 33.0 µM 13% | [4]; [16] 57% | [4]; at 50.0 µM 26.6% | [4]; at 100.0 µM 52% | [5]; at 1.2 µM -1% | [5]; at 3.7 µM 0% | [5]; [15] -7% | [5]; at 11.0 µM 4% | [5]; at 33.0 µM 14% | [5]; [16] 24% | [5]; at 50.0 µM 23.6% | [5]; at 100.0 µM 54% | [6]; at 1.2 µM -4% | [6]; at 3.7 µM -3% | [6]; at 11.0 µM 1% | [6]; at 33.0 µM 11% | [6]; at 100.0 µM 56% | [7]; [15] 2% | [7]; [16] 45% | [7]; at 50.0 µM 66% | [8]; at 1.2 µM -5% | [8]; at 3.7 µM -3% | [8]; at 11.0 µM 6% | [8]; at 33.0 µM 14% | [8]; at 100.0 µM 62% | [9]; [15] 40% | [9]; [16] 55% | [9]; at 50.0 µM 64.2% | [10]; at 1.2 µM -5% | [10]; at 3.7 µM -9% | [10]; [15] 0% | [10]; at 11.0 µM 0% | [10]; at 33.0 µM 5% | [10]; [16] 42% | [10]; at 50.0 µM 33% | [10]; at 100.0 µM 49% | [11]; at 1.2 µM 1% | [11]; at 3.7 µM 2% | [11]; at 11.0 µM 9% | [11]; at 33.0 µM 19% | [12]; at 1.2 µM 1% | [12]; at 3.7 µM 7% | [12]; at 11.0 µM 15% | [12]; at 33.0 µM 39% | [13]; [15] 12% | [14]; at 1.2 µM -1% | [14]; at 3.7 µM 1% | [14]; at 11.0 µM 5% | [14]; at 33.0 µM 20%
active: [2]; at 33.0 µM 83% | [2]; at 100.0 µM 85% | [11]; at 100.0 µM 70% | [12]; at 100.0 µM 83% | [13]; [16] 83% | [13]; at 50.0 µM 81.5% | [14]; at 100.0 µM 85%

Reference: PubChem BioAssay (NCI)
